From PubChem BioAssay
KB-3-1 tox: KB-3-1 parental cell cytotoxicity | AID 1347075 | hit rate 1.4% among 400,000 | Potency, µM (doses to about 46.1 µM), hits mostly cytotoxic | KB-3-1 viability, CellTiter-Glo ATP luminescence, 72 h; further: on the % scale 0 is the no-effect control and ±100 the full control effect; nearly all actives have a fitted effect of over 60% in size
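KB-3-1 parental drug-naive adenocarcinoma cells in DMEM/10% FBS, incubated 72 h at 37 C with pin-transferred compounds across a concentration series. Viability by CellTiter-Glo luminescence; concentration-response curves fitted after normalization.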
ELG1 DNA repair: ELG1-dependent DNA repair inhibition; Potency, µM (highest dose often 46.1 µM), for inactives: at the highest dose activity change, negative = inhibition, actives largely listed as inhibitors; HEK293T ELG1-luciferase reporter, luminescence, 16 h; DNA damage induced by 5-fluorouridine; hit rate 2.3% among 330,000; further: on the % scale 0 is the no-effect control and ±100 the full control effect; nearly all actives have a fitted effect of over 55% in size
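Overnight (16 hr) co-exposure of 2,000 cells/well to 5-fluorouridine and compound at 37 °C preceded detection. Luciferase was quantified via ONE-Glo luminescence; loss of signal denotes inhibition.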
SW480 rereplic: DNA re-replication induction in SW480 cells; Potency, µM (titrated, usually from 46.1 µM), for inactives: at the highest dose re-replication activation, hits mostly activators; AID 624297; SW480 DNA re-replication, Hoechst DNA content imaging, 48 h; hit rate 1.8% among 340,000; further: % of control where 0% means no effect; nearly all actives have a fitted effect of over 55% in size
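Readout is total intensity of Hoechst-stained nuclei, excited at 405 nm and collected at 500-530 nm. Compound treatment lasted 48 hr at 37 C in 5% CO2 before staining.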
KB-V1 cytotox: KB-V1 MDR subline cytotoxicity; KB-V1 MDR cells viability, CellTiter-Glo, 72 h; Potency, µM (doses to about 46.1 µM), actives largely listed as cytotoxic; hit rate 3.4% among 400,000; AID 1347076; further: on the % scale 0 is the no-effect control and ±100 the full control effect; nearly all actives have a fitted effect of over 60% in size
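Cytotoxicity toward P-gp-expressing KB-V1 cells was determined as loss of CellTiter-Glo luminescence after 72 h at 37 degrees C. Compounds were tested in quantitative HTS format across a concentration range, with curves fitted to normalized data.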
MCF10A rerep: inducers of DNA re-replication in MCF 10A breast cells. MCF 10A DNA re-replication, Hoechst nuclear intensity, 48 h. Potency, µM (titrated, usually from 46.1 µM), for the others: top-dose activity, positive = re-replication, hits mostly activators. hit rate 2.9% among 350,000. AID 624296; further: % of control where 0% means no effect; nearly all actives have a fitted effect of over 50% in size
Numbers without * were called inactive; i = inactive; ? = inconclusive; . = no result shown. A selection: hits, their analogues and other compounds. The true share with any hit is near 8.1%. The call rests on the fitted dose curve; in most records, active means well fitted curve in the direction sought with a large enough effect; inconclusive means small, poorly fitted or top-dose-only effect, or another doubt; inactive means no such curve, though single readings can be large; an effect the other way counts as inactive or inconclusive. Potency means the concentration at half of the fitted maximal effect.

SMILES	KB-3-1 tox	ELG1 DNA repair	SW480 rereplic	KB-V1 cytotox	MCF10A rerep
CC(=O)NCCn1c(SCC(=O)OCc2ccccc2)nc2ccccc2c1=O	i	-7.2%	-9.5%	?	30.7%
C[C@H](CO)N1C[C@H](C)[C@H](CN(C)S(=O)(=O)c2cccc(F)c2)OCc2ccccc2-c2c(n(C)c3ccccc23)C1=O	23.1µM*	.	.	i	.
COc1ccc(NC(=O)C2CC(=O)N/C(=N/N=C/c3ccccc3)S2)cc1 (stereo not drawn)	i	?	4.3%	i	3.6%
COc1ccc(-c2nc3c(c(SCc4ccc(Br)cc4)n2)Cc2c(CO)cnc(C)c2O3)cc1	i	.	.	i	.
CN(C)c1ccc(C(=C2C=CC(=[N+](C)C)C=C2)c2c(O)c(S(=O)(=O)[O-])cc3cc(S(=O)(=O)O)ccc23)cc1	?	.	-1.3%	i	-1.6%
CCn1ncc(Br)c1C(=O)Nc1cc([N+](=O)[O-])ccc1C	?	-3.4%	-78.2%	16.4µM*	-6.7%
COC(=O)c1ccc(COc2ccccc2/C=C(\C#N)C(=O)Nc2c(C)cccc2C)cc1	?	25.9µM*	23.5%	?	8.2µM*
CCN=C1NN=C(c2cc(C)n(CCc3ccccc3)c2C)CS1	i	21.5%	12.9%	?	?
Cc1cc(C)c(NC(=O)CSCc2c(C)noc2C)c(C)c1	i	-6.6%	-4.9%	23.1µM*	7.1%
CCSc1nnc(NC(=O)c2ccc(S(=O)(=O)N(C)C)cc2)s1	i	?	1.6%	i	-0.5%
O=C(Nc1cccc(Cl)c1)Nc1ccc(Br)cc1F	16.4µM*	13.8%	?	20.6µM*	?
CCOc1ccccc1NC(=O)Nc1ccc2c(c1)OCO2	i	?	-3.3%	i	14.2%
COCCn1c(SCC(=O)N2CC(C)OC(C)C2)nc2c([nH]c3ccccc32)c1=O (stereo not drawn)	i	-9.4%	1.1%	i	9.5%
Cc1ccc(NC(CNS(=O)(=O)c2ccc(Cl)cc2)c2ccccc2)cc1 (stereo not drawn)	?	43.1%	4.6%	?	?
N#CCSc1ncnc2sc3c(c12)CCC3	i	0.6%	-0.3%	i	-1.8%
C[n+]1ccc(/C=C/c2c[nH]c3ccc(F)cc23)cc1	8.2µM*	?	?	i	?
O=C(/C=C/N1CCOCC1)c1ccc(-c2ccccc2)cc1	i	?	14.6µM*	?	9.1%
Cc1cc(C)nc(N/N=C/C2=C(N3CCOCC3)C(=C\c3ccc(Cl)cc3)/CC2)n1	?	?	?	i	?
CC(C)N(C(=O)N1CCN(c2ccnc3cc(Cl)ccc23)CC1)C(C)C	i	?	9.6%	?	16.4µM*
COc1ccc(-c2cc(C(=O)Nc3cc(C)on3)c3ccccc3n2)c(OC)c1	i	18.3µM*	2.6%	i	8.2%
COc1ccc(OC)c(NC(=O)CN2CCC(NC(=O)c3ccccc3C)CC2)c1	i	?	-12.9%	i	?
Cc1ccc(NC(=O)c2nc(S(=O)(=O)Cc3ccccc3)ncc2Cl)cc1	13µM*	?	20.2%	?	?
N#CCC(=O)N/N=C/c1cn(Cc2ccc(Cl)cc2Cl)c2ccccc12	i	-27.2%	?	i	11.6µM*
COc1cc(C(=O)c2cocc2C(=O)c2ccc3c(c2)OCO3)cc(OC)c1OC	?	?	1.84µM*	1.16µM*	?
Cc1c(C(=O)N2CCCCC2C)sc2ncnc(N3CCc4ccccc4C3)c12 (stereo not drawn)	i	20.6µM*	-2.3%	?	?
SMILES	KB-3-1 tox	ELG1 DNA repair	SW480 rereplic	KB-V1 cytotox	MCF10A rerep
O=C(NCC(c1cccs1)N1CCOCC1)c1cc(-c2ccc(F)cc2)nc2ccccc12 (stereo not drawn)	i	?	12.0%	20.6µM*	7.9%
O=C(O)c1ccc2c3c(ncnc13)-c1ccccc1C2=O	?	?	?	i	2.31µM*
Cc1cccc(C)c1NC(=S)N(C)CCc1ccccn1	i	-1.5%	-2.1%	i	-0.6%
CN(C)CCCNC(=O)c1cc2sc3ccccc3c2s1	i	?	?	i	7.31µM*
Cc1sc2ncnc(NCC(C)(C)N3CCOCC3)c2c1C	?	?	-7.5%	4.11µM*	1.8%
COc1cccc(-c2csc(N3CCN(CC(=O)NNC(=O)c4ccc(Br)cc4)CC3)n2)c1	?	?	14.6µM*	?	-3.8%
COc1ccc(-c2c[n+](CC(=O)c3cccs3)c3n2CCC3)cc1	?	23.1µM*	-9.1%	i	0.9%
Cc1nc2c(C(=O)N3CCCC3)cnn2c(C)c1Cc1c(F)cccc1Cl	i	-3.0%	1.0%	23.1µM*	1.8%
Clc1cccc(Cl)c1Cn1cnc(=NCc2ccco2)c2[nH]cnc21	i	-5.5%	8.6%	8.2µM*	?
Cc1ccc2nc3c(cc2c1)CN(Cc1ccco1)C(=NCC1CCCO1)S3 (stereo not drawn)	?	?	?	?	16.1%
CCOC(=O)c1c(C)c(C(=O)NCCCN2CCCC2=O)c(C)n1CC	i	14.1%	-8.0%	?	15.0%
Cc1ccc2c(c1)CCCN2C(=O)CCc1nc2ccccc2c(=O)[nH]1	?	?	8.91µM*	?	?
CCn1c(SCC(N)=O)nnc1-c1ccc2[nH]c(C)c(C)c2c1	5.8µM*	15.7%	-2.4%	20.6µM*	10.4%
Cc1cc(O)c(C(=O)c2cnc3c(c2)COc2ccccc2-3)cc1Cl	i	.	.	i	.
COc1ccc(COCC(O)CN2CCN(S(=O)(=O)c3ccc(C(C)C)cc3)CC2)cc1 (stereo not drawn)	i	13µM*	-7.0%	?	4.3%
COc1ccc(-n2c(SC3CCOC3=O)nc3ccccc3c2=O)cc1OC (stereo not drawn)	i	17.7%	-4.6%	i	1.0%
CC[C@@H](C)[C@@H](C(=O)N1CCN(C(=O)OC(C)(C)C)CC1)n1cc(CCCCNC(=O)OC(C)(C)C)nn1	?	20.6µM*	-3.8%	20.6µM*	?
CCOc1ccc(C(C)=O)cc1N1C(=O)C2C(C1=O)C1C=CC2C12CC2 (stereo not drawn)	i	6.1%	-0.4%	?	-3.4%
Cc1cc(C(=O)N/N=C/c2c3ccccc3cc3ccccc23)n[nH]1	?	-22.0%	?	18.4µM*	20.6µM*
CCn1c2ccc(C)cc2c2nnc(NN)nc21	i	?	?	?	?
CC(c1ccccc1)N1C(=O)c2ccc(C(=O)NCc3ccco3)cc2C1=O (stereo not drawn)	i	4.0%	-3.8%	i	-0.3%
CC(=O)c1cn(CC(=O)NCc2cccnc2)c2ccccc12	i	1.7%	-3.1%	?	?
O=C(Cc1ccccc1F)OCC(=O)N1CCc2ccccc21	i	5.2%	1.3%	i	-6.9%
Cc1ccc2c(c1)[C@H]1[C@H](CO2)[C@H](c2ccccc2)[C@]2(C)C(=O)Nc3ccccc3C(=O)N12	i	?	9.2µM*	?	3.26µM*
COc1ccc(OC)c2c1C(=O)c1ccccc1C2=O	i	0.6%	1.5%	i	10.8%
O=C1CC(c2cccc([N+](=O)[O-])c2)c2ccc3ccccc3c2N1 (stereo not drawn)	i	-1.2%	-2.5%	13µM*	7.2%
